Assay results as given in PubChem BioAssay (EPA / NIEHS).
Values joined by “and” are separate entries in the source; they are usually repeats but may differ in a detail not shown here. Equal values may be shown once. Records with an inconclusive call do not appear. Active and inactive are the calls of the source. How the source made its calls: active means hit-call score of the fitted dose curve at least 0.9, where 1 is the maximum; inconclusive means response in the unintended direction; inactive means score below 0.9.

Legend:
[1] = LTEA_HepaRG_LDH_cytotoxicity: Cytotoxicity Assessment in the Life Technologies and Expression Analysis (LTEA) Assay (AID 2283563);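 on AC50: LDH activity released into spent culture medium as a marker of cell death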
Outline: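 Differentiated HepaRG cells in serum-free induction medium, exposed 48 h in duplicate to 8 half-log concentrations up to 100 uM in 0.5% DMSO. Cytotoxicity from LDH measured in spent medium, fit relative to DMSO.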

[2] = TOX21_p53_BLA_p2_viability: Viability Assessment in the Tox21 HCT-116 p53 Agonism Beta-lactamase Assay, Phase 2 (AID 2283591);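 further: compound exposure lasted 16 h at 37 °C; actives lower the ATP signal meaning cytotoxicity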
Outline: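 HCT116 p53-bla cells, 4000/well, dosed after 5 h plating (217-fold dilution of DMSO stocks) and incubated 16 h at 37C. Viability taken as cellular ATP by CellTiter-Glo luminescence after 30 min RT; signal loss marks cytotoxicity.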

[3] = molecular target: Cellular tumor antigen p53 (Homo sapiens) (UniProt P04637); assay: TOX21_p53_BLA_p2_ratio: Tox21 HCT-116 p53 Agonism Beta-lactamase Assay, Ratio, Phase 2 (AID 2283592)
Outline: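 HCT-116 cells with p53-responsive beta-lactamase reporter, 4000 cells/well, preincubated 5 h, then compound in DMSO (217-fold dilution) for 16 h at 37C. CCF4-AM substrate 2 h at room temperature; 460/530 nm emission ratio fitted upward versus DMSO.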

[4] = TOX21_p53_BLA_p3_viability: Viability Assessment in the Tox21 HCT-116 p53 Agonism Beta-lactamase Assay, Phase 3 (AID 2283593);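 further: cells exposed to compound for 16 h before reading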
Outline: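 HCT116 cells, 4000/well, dosed 5 h after plating by pin transfer (217-fold dilution from DMSO stock) and incubated 16 h at 37C, 5% CO2. Viability read as ATP luminescence with CellTiter-Glo after 30 min at room temperature.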

[5] = molecular target: Cellular tumor antigen p53 (Homo sapiens) (UniProt P04637); assay: TOX21_p53_BLA_p3_ratio: Tox21 HCT-116 p53 Agonism Beta-lactamase Assay, Ratio, Phase 3 (AID 2283596)
Outline: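 HCT116 p53-bla cells (4000/well) given compound in DMSO (217-fold dilution) after 5 h, incubated 16 h at 37C. CCF4-AM substrate 2 h at room temperature; 460/530 nm emission ratio, gain fitted against DMSO.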

[6] = TOX21_p53_BLA_p4_viability: Viability Assessment in the Tox21 HCT-116 p53 Agonism Beta-lactamase Assay, Phase 4 (AID 2283597);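 further: hits lower the luminescence signal meaning cytotoxicity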
Outline: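 HCT-116 p53-bla cells, 4000/well, dosed after 5 h attachment and incubated 16 h at 37 °C, 5% CO2. Viability from CellTiter-Glo ATP luminescence after 30 min at room temperature, taken after the beta-lactamase read; loss of signal indicates cytotoxicity.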

[7] = TOX21_p53_BLA_p5_viability: Viability Assessment in the Tox21 HCT-116 p53 Agonism Beta-lactamase Assay, Phase 5 (AID 2283600)
Outline: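 HCT-116 p53 beta-lactamase reporter cells, 4000/well, were exposed to compound (pin transfer, 217-fold dilution) for 16 hours at 37C. Cellular ATP was read by CellTiter-Glo luminescence after 30 min at room temperature.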

[8] = Tanguay_ZF_120hpf_MORT_legacy: (Legacy) Oregon State University Tanguay Lab 120 Hour Post-fertilization zebrafish Assay for Mortality (AID 2283633);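 on AC50: fitted as increase in binary mortality versus DMSO negative control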
Outline: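 Dechorionated Tropical 5D wild-type zebrafish embryos, one per well from 6 hpf, static exposure in 0.64% DMSO at 28C until 120 hpf. Mortality scored as binary by brightfield microscopy at 24 and 120 hpf.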

[9] = Tanguay_ZF_120hpf_YSE_legacy: (Legacy) Oregon State University Tanguay Lab 120 Hour Post-fertilization zebrafish Assay for Yolk Sac Edema (AID 2283634)
Outline: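 Dechorionated Tropical 5D wild-type zebrafish embryos were exposed statically, one per well, from 6 to 120 hpf at 28C in 0.64% DMSO. Yolk sac edema was scored present/absent by brightfield at 120 hpf, and dead embryos were excluded.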

[10] = Tanguay_ZF_120hpf_AXIS_legacy: (Legacy) Oregon State University Tanguay Lab 120 Hour Post-fertilization zebrafish Assay for Body Axis Malformation (AID 2283635)
Outline: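 Dechorionated wild-type Tropical 5D zebrafish embryos, one per well, statically exposed from 6 hpf to 120 hpf at 28C in 0.64% DMSO final. Body axis malformation scored present/absent by brightfield microscopy at 120 hpf; dead embryos excluded.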

[11] = Tanguay_ZF_120hpf_EYE_legacy: (Legacy) Oregon State University Tanguay Lab 120 Hour Post-fertilization zebrafish Assay for Eye Malformation (AID 2283636);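 further: binary presence or absence of eye malformation scored by brightfield in 120 hpf larvae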
Outline: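 Dechorionated Tropical 5D zebrafish embryos, one per well from 6 hpf, static exposure to 120 hpf at 28C, 0.64% DMSO. Eye malformation scored present/absent by brightfield; dead embryos not scored.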

[12] = Tanguay_ZF_120hpf_SNOU_legacy: (Legacy) Oregon State University Tanguay Lab 120 Hour Post-fertilization zebrafish Assay for Snout Malformation (AID 2283637)
Outline: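 Dechorionated tropical 5D wild-type zebrafish embryos exposed statically from 6 to 120 hpf at 28C, one per well, in 0.64% DMSO. Snout malformation scored as present/absent by brightfield at 120 hpf; dead embryos not scored.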

[13] = Tanguay_ZF_120hpf_JAW_legacy: (Legacy) Oregon State University Tanguay Lab 120 Hour Post-fertilization zebrafish Assay for Jaw Malformation (AID 2283638)
Outline: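 Dechorionated Tropical 5D wild-type zebrafish embryos, one per well, exposed statically from 6 hpf to 120 hpf at 28C in 0.64% DMSO. Jaw malformation was scored by brightfield microscopy as present or absent. It was not scored in dead embryos.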

[14] = Tanguay_ZF_120hpf_OTIC_legacy: (Legacy) Oregon State University Tanguay Lab 120 Hour Post-fertilization zebrafish Assay for Otic Vesicle Malformation (AID 2283639)
Outline: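 Otic vesicle malformation is read as a yes/no morphology call at 120 hpf. Exposure is static at 28C with 0.64% (vol/vol) DMSO; embryos that die are excluded from non-mortality endpoints.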

[15] = Tanguay_ZF_120hpf_PE_legacy: (Legacy) Oregon State University Tanguay Lab 120 Hour Post-fertilization zebrafish Assay for Pericardial Edema (AID 2283640)
Outline: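 Tropical 5D wild-type zebrafish embryos were statically exposed until 120 hpf at 28C, with 0.64% DMSO final. Pericardial edema was scored by brightfield as present or absent; endpoints were not scored in dead embryos.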

[16] = Tanguay_ZF_120hpf_SOMI_legacy: (Legacy) Oregon State University Tanguay Lab 120 Hour Post-fertilization zebrafish Assay for Somite Malformation (AID 2283647)
Outline: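 Dechorionated Tropical 5D wild-type zebrafish embryos, one per well from 6 hpf, statically exposed at 28C to 120 hpf in 0.64% DMSO; somite malformation scored present/absent by brightfield; trimethyltin 5 uM positive control; dead embryos not scored.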

[17] = molecular target: Cellular tumor antigen p53 (Homo sapiens) (UniProt P04637); assay: TOX21_p53_BLA_p4_ratio: Tox21 HCT-116 p53 Agonism Beta-lactamase Assay, Ratio, Phase 4 (AID 2283601)
Outline: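 HCT-116 p53 beta-lactamase reporter cells (4000/well) preincubated 5 h, then compound (217-fold dilution of DMSO stock) for 16 h at 37C. CCF4-AM substrate added 2 h at room temperature; 460/530 nm emission ratio fitted upward versus DMSO.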

[18] = Tanguay_ZF_120hpf_BRAI_legacy: (Legacy) Oregon State University Tanguay Lab 120 Hour Post-fertilization zebrafish Assay for Brain Malformation (AID 2283641)
Outline: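 Tropical 5D wild-type zebrafish embryos exposed statically until 120 hpf at 28C, 0.64% DMSO final, sealed and dark. Brain malformation scored present/absent by brightfield at 120 hpf; dead embryos excluded. Trimethyltin chloride 5uM positive control.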

[19] = ATG_XTT_Cytotoxicity: Cytotoxicity Assessment in the Attagene TRANS-FACTORIAL HepG2 Assay (AID 2283584)
Outline: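 HepG2 cells transiently transfected with GAL4-UAS multiple reporter units, dosed 24 h; cytotoxicity read by XTT as loss of signal versus DMSO baseline.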

Sequence of Cellular tumor antigen p53 (Homo sapiens) (P04637 whole entry, looked up): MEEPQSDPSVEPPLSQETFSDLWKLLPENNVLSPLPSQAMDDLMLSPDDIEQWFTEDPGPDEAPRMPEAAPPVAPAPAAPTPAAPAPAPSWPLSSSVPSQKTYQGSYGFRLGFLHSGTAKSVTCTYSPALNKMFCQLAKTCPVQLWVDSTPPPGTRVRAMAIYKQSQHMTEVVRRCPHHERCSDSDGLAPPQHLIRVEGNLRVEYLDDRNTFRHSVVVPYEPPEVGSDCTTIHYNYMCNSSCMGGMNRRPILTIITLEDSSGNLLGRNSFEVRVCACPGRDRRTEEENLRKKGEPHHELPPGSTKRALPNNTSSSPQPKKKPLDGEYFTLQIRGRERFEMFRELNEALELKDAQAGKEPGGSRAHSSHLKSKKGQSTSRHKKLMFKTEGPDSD

SMILES: O=C1c2ccccc2C(=O)N1CCc1noc(-c2ccc(CN3CCCCCC3)s2)n1
- outcome [1]: inactive
- outcome [2]: inactive
- outcome [3]: inactive
- outcome [4]: inactive
- outcome [5]: inactive
- outcome [6]: inactive
- outcome [7]: inactive
- outcome [8]: inactive
- outcome [9]: inactive
- outcome [10]: inactive
- outcome [11]: inactive
- outcome [12]: inactive
- outcome [13]: inactive
- outcome [14]: inactive
- outcome [15]: inactive
- outcome [16]: inactive

SMILES: CCCCOC(=O)CC(CC(=O)OCCCC)(OC(C)=O)C(=O)OCCCC
- outcome [1]: inactive
- outcome [2]: inactive
- outcome [3]: inactive
- outcome [5]: inactive
- outcome [6]: inactive
- outcome [7]: inactive
- outcome [17]: inactive
- outcome [8]: inactive
- outcome [9]: inactive
- outcome [10]: inactive
- outcome [12]: inactive
- outcome [13]: inactive
- outcome [14]: inactive
- outcome [18]: inactive

SMILES: O=C1CCC(C2CCCCC2)CC1
- outcome [1]: inactive
- outcome [2]: inactive
- outcome [3]: inactive
- outcome [4]: inactive
- outcome [5]: inactive
- outcome [6]: inactive
- outcome [17]: inactive
- outcome [8]: inactive
- outcome [9]: inactive
- outcome [10]: inactive
- outcome [11]: inactive
- outcome [12]: inactive
- outcome [13]: inactive
- outcome [14]: inactive

SMILES: CCCCCCCCN(C)CCCCCCCC
- outcome [1]: inactive
- outcome [3]: inactive
- outcome [4]: inactive
- outcome [5]: inactive
- outcome [6]: inactive
- outcome [17]: inactive
- outcome [8]: inactive
- outcome [9]: inactive
- outcome [10]: inactive
- outcome [11]: inactive
- outcome [12]: inactive
- outcome [13]: inactive
- outcome [16]: inactive

SMILES: CCCCCc1ccc(N)cc1
- outcome [1]: inactive
- outcome [2]: inactive
- outcome [3]: inactive
- outcome [4]: inactive
- outcome [5]: inactive
- outcome [6]: inactive
- outcome [7]: inactive
- outcome [17]: inactive
- outcome [8]: inactive
- outcome [9]: inactive
- outcome [10]: inactive
- outcome [12]: inactive
- outcome [14]: inactive
- outcome [15]: inactive
- outcome [18]: inactive

SMILES: C[C@]12CC[C@@H]3c4ccc(O)cc4CC[C@H]3[C@@H]1CC[C@H]2O
- outcome [2]: inactive
- AC50 [3]: 15.9 µM (active)
- outcome [4]: inactive
- AC50 [5]: 67.5 µM (active) and 15.8 µM (active)
- outcome [6]: inactive
- AC50 [17]: 26.2 µM (active)
- outcome [8]: inactive
- outcome [9]: inactive
- outcome [10]: inactive
- outcome [11]: inactive
- outcome [12]: inactive
- outcome [13]: inactive
- outcome [14]: inactive
- outcome [16]: inactive

SMILES: O=C(O)c1ccccc1C(=O)OCc1ccccc1
- outcome [19]: inactive
- outcome [2]: inactive
- outcome [3]: inactive
- outcome [4]: inactive
- outcome [5]: inactive
- outcome [7]: inactive
- outcome [17]: inactive
- outcome [8]: inactive
- outcome [9]: inactive
- outcome [10]: inactive
- outcome [12]: inactive
- outcome [14]: inactive
- outcome [18]: inactive

SMILES: CN(C)c1ccc(C(=C2C=CC(=[N+](C)C)C=C2)c2ccc(N(C)C)cc2)cc1
- AC50 [1]: 9.3 µM (active)
- AC50 [2]: 23.6 µM (active) and 19.1 µM (active) and 23 µM (active)
- AC50 [3]: 33.6 µM (active) and 32.8 µM (active) and 7.06 µM (active)
- AC50 [4]: 56.6 µM (active) and 17.3 µM (active) and 20.4 µM (active)
- AC50 [5]: 9.02 µM (active) and 31.5 µM (active) and 8.23 µM (active)
- AC50 [6]: 28.8 µM (active) and 20.6 µM (active) and 14.3 µM (active)
- AC50 [17]: 52.5 µM (active) and 51.7 µM (active) and 30.8 µM (active)
- AC50 [8]: 577 nM (active)
- outcome [10]: inactive
